According to PubChem BioAssay AID588397 (National Center for Advancing Translational Sciences (NCATS), 2011):
The campaign covered roughly 1,300 compounds. About 1,000 (77%) were called active. About 7% were inconclusive and are not listed. The call rests on the fitted dose curve; in most records, active means well fitted inhibition curve with a large enough effect; inconclusive means small, poorly fitted or top-dose-only effect; inactive means no such curve, though single readings can be large or run the other way. So high a share suggests a set chosen from earlier hits. The list shows a part of the results.
Potency means the concentration at half of the fitted maximal effect.

Assay: qHTS of small molecules that selectively kill Giardia lamblia: Hit Validation.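 Further: viability measured as ATP content by luminescence so killing lowers signal; trophozoites exposed to compounds for 48 h anaerobically at 37 °C; nearly all actives have a fitted effect of over 65% in size.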
Conditions: Giardia lamblia trophozoite viability, dose-response; series mostly up to 38.3 µM
Method in brief: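 Viability, read as ATP luminescence: trophozoites at 100 cells/well, compound added, 48 hrs anaerobic at 37 deg C, then 15-30 min room-temperature development before reading.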
For COC(=O)[C@@]12CCCCN1[C@H](c1ccc(-c3ccc(C(C)=O)cc3)cc1)[C@@H]1C(=O)N(C)C(=O)[C@@H]12, the Potency was “inactive”.
In the case of O=C(N/N=C/c1ccc([N+](=O)[O-])o1)C(O)c1ccccc1 (stereo not given), the Potency is reported as 4100 nM (active).
For CCOC(=O)Cn1c(=NC(=O)c2ccc([N+](=O)[O-])s2)sc2ccccc21, the Potency was 1830 nM (active).
For CC(C)(C)c1ccc2c(c1)OC(C(=O)N/N=C/c1ccc([N+](=O)[O-])o1)CO2 (stereo not given), the Potency was 818 nM (active).
With COc1cccc(CNCc2cccc(Br)c2)c1OC the Potency was “inactive”.
For O=C(Nc1ccc2nc(-c3ccco3)[nH]c2c1)c1cccs1, the Potency was 5790 nM (active).
With Nc1ccc(/C=C/c2nccc3ccccc23)cc1 the Potency was 3260 nM (active).
With CCC(C)Nc1ccc(NC(C)CC)cc1 (stereo not given) the Potency was 183 nM (active).
With O=C(Nc1nc2ccccc2s1)c1ccc([N+](=O)[O-])o1 the Potency was 1030 nM (active).
In the case of Cc1ccc(OCC(=O)Nc2nc(C)c(Cl)cc2Cl)c([N+](=O)[O-])n1, the Potency is reported as 5790 nM (active).
In the case of O=[N+]([O-])c1ncccc1Oc1nc(-c2cccnc2)nc2ccccc12, the Potency is reported as 2050 nM (active).
For O=C(Nc1ccc(N2CCCC2)c(Cl)c1)c1ccc([N+](=O)[O-])o1, the Potency was 1830 nM (active).
With Clc1ccc2c(N/N=C/c3cccc(Br)c3)ccnc2c1 the Potency was 1450 nM (active).
In the case of CC(=O)O[C@@H]1[C@@H](O)CN[C@@H]1Cc1ccccc1, the Potency is reported as 579 nM (active).
For CCCCc1cc(=O)oc2c(C)c(OCC(=O)NCc3ccccn3)ccc12, the Potency was “inactive”.
In the case of Cc1cc(C)cc(N=c2c([N+](=O)[O-])nn(-c3ccc(Cl)cc3)n2O)c1, the Potency is reported as 1300 nM (active).
In the case of CC(=O)Nc1ccc(S(=O)(=O)NCCC(=O)N2CCN(c3ccccc3Cl)CC2)cc1, the Potency is reported as “inactive”.
With O=[N+]([O-])c1cc(S(=O)(=O)N2CCCC2)ccc1N/N=C/c1ccncc1 the Potency was 2310 nM (active).
In the case of C(=C\c1nccc2ccccc12)/c1ccc(N2CCOCC2)cc1, the Potency is reported as 2310 nM (active).
In the case of O=C(Nc1nc2c(F)cccc2s1)c1ccc([N+](=O)[O-])o1, the Potency is reported as 1030 nM (active).
In the case of C(=C\c1nc2ccccc2s1)/c1ccc2c(c1)OCO2, the Potency is reported as 2310 nM (active).
For Clc1ccc(CSc2nc3ccncc3[nH]2)cc1, the Potency was 579 nM (active).
For COc1ccc(-c2nc(NCCCN(C)C)c3ccccc3n2)cc1, the Potency was 818 nM (active).
In the case of Clc1ccc2c(N/N=C/c3ccc(Br)cc3)ccnc2c1, the Potency is reported as 516 nM (active).
With Nc1c(Cl)cc(C2=NCCn3c2c2ccccc2[n+]3[O-])cc1Cl the Potency was 326 nM (active).
For COc1ccc2nc(NC(=O)c3ccc([N+](=O)[O-])o3)sc2c1, the Potency was 918 nM (active).
With Nc1ncnc2c1ncn2C1O[C@H](CO)[C@@H](O)[C@@H]1O (stereo not given in full) the Potency was 818 nM (active).
For COC(=O)[C@]1(C)N[C@H](CN(C)S(=O)(=O)c2ccc(-c3ccccc3)cc2)[C@@H]2C(=O)N(C)C(=O)[C@@H]21, the Potency was “inactive”.
In the case of O=[N+]([O-])c1cc(S(=O)(=O)Nc2cccc(Cl)c2)ccc1N/N=C/c1ccc(N2CCOCC2)cc1, the Potency is reported as 6500 nM (active).
In the case of Cc1cccc(N=Nc2c(C)c(C#N)c(O)[nH]c2=O)c1, the Potency is reported as 3650 nM (active).
With O=[N+]([O-])c1cc(S(=O)(=O)N2CCOCC2)ccc1NS(=O)(=O)c1ccccc1 the Potency was 1830 nM (active).
In the case of O=C(Nc1cccc2ncccc12)c1ccc([N+](=O)[O-])o1, the Potency is reported as 918 nM (active).
In the case of O=C(Nc1cccc2ccccc12)c1ccc([N+](=O)[O-])o1, the Potency is reported as 1030 nM (active).
For CCCNC(=O)Cn1c(=O)n(C)c2ccccc21, the Potency was “inactive”.
With Cc1nc2c(N=Nc3ccccc3F)c(N)nn2c(N)c1C#N the Potency was 4600 nM (active).
For O=C(O)c1cccc(NC(=S)NC(NC(=O)c2ccccc2[N+](=O)[O-])C(Cl)(Cl)Cl)c1 (stereo not given), the Potency was “inactive”.
In the case of Cc1ccc(C2=NCCn3c2c2ccc([N+](=O)[O-])cc2[n+]3[O-])cc1, the Potency is reported as 1300 nM (active).
For O=C(Cc1ccc(Br)cc1)Nc1ncc([N+](=O)[O-])s1, the Potency was 230 nM (active).
In the case of O=C(Nc1ccc2c(c1)nc1n2CCSC1)c1ccco1, the Potency is reported as 4600 nM (active).
In the case of O=C(Nc1ccc(O)c2c(=O)cc(-c3ccccc3Cl)oc12)c1ccc(F)cc1, the Potency is reported as “inactive”.
With COCCCn1[nH]c2c3c(ccc2c1=O)C(=O)c1ccccc1C3=O the Potency was 1030 nM (active).
In the case of NC(=O)c1oc2ccccc2c1NC(=O)c1ccc([N+](=O)[O-])o1, the Potency is reported as 650 nM (active).
In the case of O=[N+]([O-])c1ccc(/C=N/Nc2ccnc3cc(Cl)ccc23)o1, the Potency is reported as 2050 nM (active).
For CSCCC(NC(=O)c1ccco1)C(=O)OCc1cc([N+](=O)[O-])cc2c1OCOC2 (stereo not given), the Potency was 4600 nM (active).
For O=C(NN1C(=O)c2ccccc2NC1c1ccc([N+](=O)[O-])o1)c1ccc([N+](=O)[O-])cc1 (stereo not given), the Potency was 2050 nM (active).
